This is a sample that favours compounds with a hit; in the whole collection about 11% have one here.
NS1 inh = qHTS Assay for Inhibitors of Influenza NS1 Protein Function | Potency, µM (series often up to 46.1 µM) | hit rate 0.4% among 270,000 | AID 2326, 2010; calls by dose curve; also: actives are rising curves; nearly all actives have a fitted effect of over 50% in size
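In this qHTS, NS1 from influenza A is expressed in budding yeast, where it slows growth. Cells are switched from glucose to 2% galactose medium (pH 6.0, -URA), treated with compound, and growth recovery is read at OD600.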
Vaccinia Venus = qHTS for Stage-Specific Inhibitors of Vaccinia Orthopoxvirus: Venus Reporter Primary qHTS. Vaccinia virus Venus reporter expression, fluorescence. Potency, µM (doses to about 36.5 µM), hits mostly inhibitors. hit rate 0.46% among 330,000; calls by dose curve; tested in A549 cells; also: nearly all actives have a fitted effect of over 30% in size
VACV mCherry inh = qHTS for Stage-Specific Inhibitors of Vaccinia Orthopoxvirus: mCherry Reporter Primary qHTS; Vaccinia virus mCherry reporter infection, fluorescence; AID 720579, 2013; hit rate 0.63% among 310,000; Potency, µM (top dose mostly 36.5 µM), actives largely listed as inhibitors; calls by dose curve; tested in A549 cells; also: nearly all actives have a fitted effect of over 35% in size
HCV inh = qHTS Assay for Inhibitors of Hepatitis C Virus (HCV); Potency, µM (series often up to 41.8 µM), most hits filed as inhibitors; hit rate 3.4% among 340,000; Huh7.5.1 HCVcc-Cre infection, luciferase reporter, 44 h
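Infectious HCV cell culture screen: compound-treated cells (1,000/well, pre-plated 4 h) are infected with HCVcc-Cre at roughly 0.5 moi and grown 44 h. Infection is quantified by luciferase signal after 15 min substrate incubation at room temperature.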
Pf growth 48h = Primary qHTS for delayed death inhibitors of the malarial parasite plastid, 48 hour incubation | P. falciparum luciferase growth in erythrocytes, 48 h | Potency, µM (doses to about 28.7 µM), hits mostly inhibitors | hit rate 5.9% among 310,000 | AID 504832, 2011
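Growth was read as firefly luciferase luminescence after a 48 h, 37 C, 5% CO2 exposure of compounds to reporter-bearing P. falciparum cultures (0.1% parasitemia, 2% hematocrit final) in Albumax-supplemented RPMI 1640.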
Pf growth 96h = Primary qHTS for delayed death inhibitors of the malarial parasite plastid, 96 hour incubation | P. falciparum luciferase reporter growth, 96 h | Potency, µM (doses to about 28.7 µM), most hits filed as inhibitors | hit rate 6.9% among 320,000 | AID 504834, 2011
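P. falciparum expressing integrated firefly luciferase grown in erythrocytes (2% hematocrit, 0.05% parasitemia final) with compounds for 96 hours at 37 C, 5% CO2. Growth inhibition read as loss of luminescence after adding luciferase detection reagent.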
Numbers stand for hits; i = inactive; ? = inconclusive; nt = no result shown; [ ] = dose if it differs, or a comment. Unless noted, calls follow the shape of the dose curve; as a rule, active = well fitted inhibition curve with a large enough effect; inconclusive = small, poorly fitted or top-dose-only effect, or another doubt; inactive = no such curve, though single readings can be large or run the other way.

SMILES | NS1 inh | Vaccinia Venus | VACV mCherry inh | HCV inh | Pf growth 48h | Pf growth 96h
COc1ccc(OC)c(CN2CCN(C(=O)c3cc(S(=O)(=O)Nc4ccccc4OC)ccc3C)CC2)c1 | i | i | i | 14.1µM | ? | 3.29µM
Cc1c(Cl)c([N+](=O)[O-])nn1CCCC(=O)Nc1cccc(Cl)c1Cl | i | i | i | i | i | ?
CCN(CC)CCCOC(=O)C(OC(C)C)(c1ccccc1)c1ccccc1 | i | nt | nt | 7.08µM | ? | i
Cc1ccc(CSCCNC(=O)c2ccc(C)cc2)cc1 | i | i | i | i | 13µM | i
Cc1cc(C)c(NC(=O)CCCCCNC2CCCCC2)c(C)c1 | i | i | i | ? | i | 13µM
COc1ccccc1NC(=O)C1Cc2ccccc2CN1C(=O)c1ccco1 (stereo not drawn) | i | i | i | i | ? | i
O=C(CCSCc1ccccc1F)NCc1ccc(F)cc1 | i | i | i | i | nt | 2.3µM
O=c1ccn(Cc2ccccc2)c(=O)n1Cc1ccccc1 | i | i | i | i | ? | i
Cn1c(=O)n(C)c2cc(NS(=O)(=O)c3ccccc3)c(NCc3ccccc3)cc21 | nt | i | i | nt | nt | nt
COc1ccc(CN(C)CC2CCCN(CCc3ccc(Cl)cc3)C2)cc1OC (stereo not drawn) | i | i | i | 10µM | ? | i
CCc1nnc(NS(=O)(=O)c2ccc(N/C=C/C(=O)c3ccc(OC)cc3)cc2)s1 | i | i | i | i | i | ?
C=CCNC(=S)NNC(=O)c1cccnc1 | i | i | i | i | i | i
C=CCc1ccc(OCCOCCOc2ccc(C)cc2[N+](=O)[O-])c(OC)c1 | i | i | nt | 11µM | i | ?
Cc1ccc(C2C(C#N)=C(N)Oc3c2oc(CO)cc3=O)o1 (stereo not drawn) | i | nt | nt | i | i | i
Cc1cc(=O)oc2cc(OCC(=O)OCC(=O)N(C)C3CCS(=O)(=O)C3)ccc12 (stereo not drawn) | i | i | i | i | i | ?
CCN(CC)S(=O)(=O)c1ccc2oc(C(=O)N3CCc4ccccc4C3)c(C)c2c1 | i | i | i | i | ? | 9.3µM
Cc1ccc(NC(=O)Nc2ccc3c(c2)N(C)C(=O)CS3)nc1 | i | ? | ? | ? | ? | ?
CCCSC1=C(C#N)C(c2cc(OC)ccc2OC)CC(=O)N1 (stereo not drawn) | i | i | i | ? | i | i
O=C1CCCC2=C1C(c1ccccc1O)C1=C(CCCC1=O)O2 | i | i | nt | i | nt | 8.28µM
COc1ccc(CCNC(=O)c2ccc(CN3CCC(Cc4ccccc4)CC3)cc2)cc1 | i | i | i | ? | ? | ?
O=C1c2ccccc2C(O)(c2ccccc2)N1c1ccncc1 (stereo not drawn) | i | i | i | i | 12µM | ?
C/C(=C\c1ccc(C)o1)C(=O)c1c(C)cc(C)[nH]c1=O | nt | nt | nt | i | i | i
Cc1cc(CN2CCC(n3nccc3NC(=O)c3ccccc3Cl)CC2)cc(C)c1O | i | nt | nt | i | 10.4µM | i
CC(=O)N1C(=O)N(C)C2C1N(C)C(=O)N2C(C)=O (stereo not drawn) | i | nt | nt | nt | i | ?
CCOc1ccccc1CNS(=O)(=O)c1cc(-c2cc(C)no2)ccc1OC | i | nt | nt | ? | i | 12µM
SMILES | NS1 inh | Vaccinia Venus | VACV mCherry inh | HCV inh | Pf growth 48h | Pf growth 96h
COc1ccc(OC)c(C2=NOC(C(=O)Nc3ccc4c(c3)OCCO4)C2)c1 (stereo not drawn) | i | i | i | i | i | i
CCOc1ccc(N(CC(=O)O)S(=O)(=O)c2cccnc2)cc1 | i | i | i | i | nt | 15µM
O=C1C(=O)c2ccccc2C(O)=C1c1cccc([N+](=O)[O-])c1 | i | i | i | i | ? | 7.38µM
C/C(=N/NC(=O)c1nnn(-c2nonc2N)c1-c1ccccc1)c1ccncc1 | i | ? | i | i | i | 7.4µM
COc1ccc(C(C(=O)NC2CCCC2)N(C(=O)c2ccco2)c2ccccc2C(C)=O)cc1OC (stereo not drawn) | i | i | i | i | i | i
COc1ccc(OC)c(CN2CCN(C(=O)Cc3ccccc3)CC2)c1 | i | nt | nt | i | i | 12µM
C/C(NCCN1CCOCC1)=C(\C#N)C(N)=O | i | i | nt | i | i | 1.65µM
COc1ccccc1NC(=O)N1CCCC1C(=O)NCc1ccc2c(c1)OCO2 (stereo not drawn) | i | i | nt | i | i | nt
COc1cc2c(cc1OC)C(SC)=NC1(CCCC1)C2 | i | i | i | ? | 10µM | i
Cc1cc(C(=O)NC2CCCc3c2cnn3-c2ccc(C(C)(C)C)cc2)nn1C (stereo not drawn) | i | i | i | 7.1µM | i | i
CCN1CCN(CCCNC(=O)c2csc3c2CCCCC3)CC1 | ? | i | i | i | i | 14.7µM
COc1ccc(C(=O)NCCSCc2ccc(C)cc2)cc1 | i | i | i | i | ? | ?
Cc1ccc(-c2nc(CN(C)C)cc(CN(C)C)c2O)cc1 | i | i | i | i | 6.6µM | ?
O=C(OCc1ccccc1)C1CCCN1C(=O)c1cccs1 (stereo not drawn) | i | i | nt | i | i | i
O=C(Cn1nnc2ccccc2c1=O)N[C@@H](Cc1c[nH]c2ccccc12)C(=O)O | i | i | i | i | i | ?
CC1Cc2ccccc2N1C(=S)NC(=O)c1ccco1 (stereo not drawn) | nt | i | i | i | i | i
CN1CCN(Cc2ccc(-c3ccc(Cl)cc3)o2)CC1 | i | nt | nt | 14.1µM | i | nt
Cc1cc(Nc2ccccc2)nc(N2CCOCC2)n1 | i | ? | nt | 10µM | i | nt
CCCCn1c(SCc2ccc(C(=O)OC)o2)nc2cc(S(N)(=O)=O)ccc21 | i | i | i | 2.5µM | ? | i
CC1CC(N(C(=O)c2ccc(Cl)cc2)c2ccccc2)c2ccccc2N1C(=O)c1ccco1 (stereo not drawn) | i | ? | nt | 10µM | nt | 9.3µM
COc1ccc(OC)c(CN2CCN(C(=O)c3cccc(S(=O)(=O)Nc4ccc(C)cc4)c3)CC2)c1 | nt | ? | i | 10µM | 10.4µM | 9.28µM
CCN(CC)S(=O)(=O)c1ccc(C(=O)Nc2ccc(OCC(=O)N3CCOCC3)cc2)cc1 | i | i | i | i | ? | 0.37µM
CC(C)c1ccc(C2=C(O)c3ccccc3C(=O)C2=O)cc1 | i | i | i | i | 1.47µM | i
O=C(O)CSC12CC3CC(C1)CC(C(=O)O)(C3)C2 | ? | i | i | i | nt | ?
N#Cc1c(N)nc2c(c1-c1ccc(F)cc1)CCC2 | i | i[7.34 µM] | i[7.34 µM] | i | i | i
CC(=O)NCC(=O)NC1CCCc2c1cnn2-c1ccc(C(C)(C)C)cc1 (stereo not drawn) | i | i | i | i | i | ?
CCCCNc1ccc(C(=O)OCCN(C)C)cc1 | i | i | i | i | i | i

Screening data: PubChem BioAssay, National Center for Advancing Translational Sciences (NCATS)
